Measurements taken from PubChem BioAssay (EPA / NIEHS).
Records with an inconclusive call do not appear. The source made the active and inactive calls. Rule for the calls: active = hit-call score of the fitted dose curve at least 0.9, where 1 is the maximum; inconclusive = response in the unintended direction; inactive = score below 0.9.

Each compound was assayed against Nuclear receptor subfamily 1 group I member 2 (Homo sapiens) (UniProt O75469) (assay: ATG_PXR_TRANS: Attagene TRANS-FACTORIAL HepG2 Assay for human Pregnane X Receptor (PXR) (AID 2283008)).
Chain of Nuclear receptor subfamily 1 group I member 2 (Homo sapiens) (O75469 whole entry, looked up, the tested form may be a part): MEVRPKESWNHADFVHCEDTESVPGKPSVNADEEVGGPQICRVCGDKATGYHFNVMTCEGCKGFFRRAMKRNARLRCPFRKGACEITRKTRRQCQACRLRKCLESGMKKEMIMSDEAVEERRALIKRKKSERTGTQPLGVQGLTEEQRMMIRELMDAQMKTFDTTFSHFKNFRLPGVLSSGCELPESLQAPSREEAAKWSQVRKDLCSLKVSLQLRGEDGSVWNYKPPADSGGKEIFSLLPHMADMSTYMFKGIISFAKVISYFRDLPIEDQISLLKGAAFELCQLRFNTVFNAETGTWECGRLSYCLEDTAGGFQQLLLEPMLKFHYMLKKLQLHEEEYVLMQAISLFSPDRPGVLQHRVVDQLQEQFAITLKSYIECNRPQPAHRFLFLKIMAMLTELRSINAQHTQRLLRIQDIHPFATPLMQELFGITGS
Procedure, shortened: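 Trans-factorial format: exogenous NR-Gal4 fusion activity, not endogenous factor, in transfected human HepG2 liver cells. After 24 h dosing, RNA isolated, reverse-transcribed, amplified and resolved by capillary electrophoresis; induction scored versus DMSO.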
`CCN(CC)C1CCCCC1` was tested, and the outcome was “inactive”.
With `CCCCN(CCCC)N=O` the outcome was “inactive”.
In the case of `N#C/C=C/c1ccccc1`, the outcome is reported as “inactive”.
With `CNC(=O)Oc1ccc(N(C)C)c(C)c1` the outcome was “inactive”.
`Oc1ccccc1Br` was tested, and the outcome was “inactive”.
With `O=NN1CCCC1` the outcome was “inactive”.
`CC1(C)CN=C(NN=C(/C=C/c2ccc(C(F)(F)F)cc2)/C=C/c2ccc(C(F)(F)F)cc2)NC1` was tested, and the outcome was “inactive”.
For `CCOC(=O)c1ccccc1N`, the outcome was “inactive”.
With `Nc1ccc(Sc2ccc(N)cc2)cc1` the AC50 was 50.6 µM (active).
`Cn1[nH]nnc1=S` was tested, and the outcome was “inactive”.
For `CC1=C(C(=O)Nc2ccccc2)S(=O)(=O)CCO1`, the outcome was “inactive”.
For `CCCCN(CC)C(=O)SCCC`, the outcome was “inactive”.
`O=S(=O)(c1ccc(O)cc1)c1ccc(O)cc1` was tested, and the outcome was “inactive”.
With `N#Cc1cc([N+](=O)[O-])ccc1N` the outcome was “inactive”.
`CCCCOCC1CO1` (stereo unspecified) was tested, and the outcome was “inactive”.
`OCC(F)(F)OC(F)(F)C(F)(F)OC(F)(F)CO` was tested, and the outcome was “inactive”.
With `CC(C)(C)N(NC(=O)c1ccc(Cl)cc1)C(=O)c1ccccc1` the outcome was “inactive”.
In the case of `CO/N=C(/C(=O)OC)c1ccccc1COc1ccccc1C`, the AC50 is reported as 4.28 µM (active).
For `Cc1ccc([N+](=O)[O-])cc1C`, the outcome was “inactive”.
In the case of `O=[N+]([O-])c1cc(Cl)ccc1Cl`, the outcome is reported as “inactive”.
For `CCN(CC)c1ccccc1`, the outcome was “inactive”.
In the case of `O=[N+]([O-])c1ccccc1`, the outcome is reported as “inactive”.
With `Oc1ccc(I)cc1` the outcome was “inactive”.
With `CC(=O)c1ccc(-c2ccccc2)cc1` the AC50 was 24.7 µM (active).
With `CCOC(=O)c1ccccc1C(=O)OCC` the outcome was “inactive”.
For `CC(C)Nc1ccc(Nc2ccccc2)cc1`, the AC50 was 2.71 µM (active).
For `C/C(=N\NC(=O)Nc1cc(F)cc(F)c1)c1ncccc1C(=O)O`, the outcome was “inactive”.
For `Cc1cc(C)c(C(=O)P(=O)(c2ccccc2)c2ccccc2)c(C)c1`, the AC50 was 0.0576 µM (active).
In the case of `CCOP(=O)(O)C(N)=O`, the outcome is reported as “inactive”.
For `CC(=O)CCc1ccc2c(c1)OCO2`, the outcome was “inactive”.
For `FC(F)(F)c1ccc(Cl)cc1`, the outcome was “inactive”.
